Measured values: PubChem BioAssay (NCATS)
Results filed as inconclusive are left out. Active and inactive are the calls of the source. The call rests on the fitted dose curve; in most records, active means well fitted curve in the direction sought with a large enough effect; inconclusive means small, poorly fitted or top-dose-only effect, or another doubt; inactive means no such curve, though single readings can be large; an effect the other way counts as inactive or inconclusive.

Key:
CAOV3 = experiment: Primary qHTS to identify gynecologic anti-cancer compounds using libraries of approved drugs and bioactive compounds (AID 1345084); conditions: Gynecologic cancer cell panel viability, ATPlite luminescence, 48 h; series mostly up to 57.5 µM; further: nearly all actives have a fitted effect of over 55% in size; on activity change, negative = cytotoxicity: on the % scale 0 is the no-effect control and ±100 the full control effect
Method in brief: (§1)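 Cytotoxicity screen measuring ATP content by luciferase luminescence. Each compound is applied at five concentrations for 48 h at 37 C with 5% CO2.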

CASKI = experiment: as above; conditions: Gynecologic cancer cell panel viability, ATPlite luminescence, 48 h; series mostly up to 57.5 µM
Method in brief: as §1

Es-2 = experiment: as above; conditions: Gynecologic cancer cell panel viability, ATPlite luminescence, 48 h; series mostly up to 57.5 µM
Method in brief: as §1

HeLa = experiment: as above; conditions: Gynecologic cancer cell panel viability, ATPlite luminescence, 48 h; series mostly up to 57.5 µM
Method in brief: as §1

Hek293T = experiment: as above; conditions: Gynecologic cancer cell panel viability, ATPlite luminescence, 48 h, control line for the selectivity index; series mostly up to 57.5 µM
Method in brief: as §1

JEG-3 = experiment: as above; conditions: Gynecologic cancer cell panel viability, ATPlite luminescence, 48 h; series mostly up to 57.5 µM
Method in brief: as §1

OV90 = experiment: as above; conditions: Gynecologic cancer cell panel viability, ATPlite luminescence, 48 h; series mostly up to 57.5 µM
Method in brief: as §1

PA-1 = experiment: as above; conditions: Gynecologic cancer cell panel viability, ATPlite luminescence, 48 h; series mostly up to 57.5 µM
Method in brief: as §1

SKOV3 = experiment: as above; conditions: Gynecologic cancer cell panel viability, ATPlite luminescence, 48 h; series mostly up to 57.5 µM
Method in brief: as §1

Tov-21-G = experiment: as above; conditions: Gynecologic cancer cell panel viability, ATPlite luminescence, 48 h; series mostly up to 57.5 µM
Method in brief: as §1

Tov112D = experiment: as above; conditions: Gynecologic cancer cell panel viability, ATPlite luminescence, 48 h; series mostly up to 57.5 µM
Method in brief: as §1

C33A = experiment: as above; conditions: Gynecologic cancer cell panel viability, ATPlite luminescence, 48 h; series mostly up to 57.5 µM
Method in brief: as §1

[1] = qHTS assay to identify inhibitors of the type 1 interferon - major histocompatibility complex class I in skeletal muscle: Counter screen cell viability and HiBit confirmation (AID 1347412); conditions: iHSKM muscle cells + IFN-b, HiBiT or CellTiter-Glo, 24 h; further: nearly all actives have a fitted effect of over 60% in size
Method in brief: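 After 24 h with human IFN-beta (4 ng/ml) and compound titrations (top 46 uM final, 1:3, 12 points), HLA-B HiBit myoblasts were lysed for either Nano-Glo HiBiT luminescence or CellTiter Glo viability on paired plates.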
Potency means the concentration at half of the fitted maximal effect.

Cc1ccc(OC[C@H](O)[C@H](C)NC(C)C)c2c1CCC2
inactive: Potency (CAOV3) | Potency (CASKI) | Potency (Es-2) | Potency (HeLa) | Potency (Hek293T) | Potency (JEG-3) | Potency (OV90) | Potency (PA-1) | Potency (SKOV3) | Potency (Tov-21-G) | Potency (Tov112D)

C=C1CC[C@@H]2[C@](C)(CO)[C@H](O)CC[C@@]2(C)[C@@H]1CC(=O)C1=CCOC1=O
inactive: Potency (C33A) | Potency (Hek293T) | Potency (OV90) | Potency (SKOV3)

CC(C)CCNC(=O)[C@H](CC(C)C)NC(=O)[C@H]1O[C@@H]1C(=O)O
inactive: Potency (CAOV3)

CC(C)n1cnc2c(-c3cnc(N)nc3)nc(N3CCOCC3)nc21
active: Potency (Hek293T) 1120 nM | Potency (SKOV3) 1260 nM
inactive: Potency (C33A) | Potency (JEG-3)

CCCC(CCC)C(=O)Nc1ccn([C@@H]2O[C@H](CO)[C@@H](O)C2(F)F)c(=O)n1
inactive: Potency (C33A) | Potency (HeLa) | Potency (Hek293T) | Potency (JEG-3)
active: Potency (Tov112D) 10000 nM

Cc1c(NC(=O)c2cc3c(s2)CCCC3)cccc1-c1cn(C)c(=O)c(Nc2ccc(C3C(=O)N(C)CCN3C)cc2)n1 (centres undefined)
inactive: Potency (C33A) | Potency (Es-2) | Potency (Hek293T)

CCNC(=O)C#Cc1ccc2c(C(=Nc3ccc(CN(C)C)cc3)c3ccccc3)c(O)[nH]c2c1
active: Potency (OV90) 447 nM | Potency (SKOV3) 1410 nM | Potency ([1]; HiBiT) 17600 nM | Potency ([1]; Viability) 9910 nM
inactive: Potency (C33A) | Potency (Hek293T) | Potency (JEG-3)

CC(C)CCNC(=O)c1ccc2c(c1)nc(Nc1n[nH]c3ccc(-c4ccccc4OC(F)(F)F)cc13)n2C1CCC(O)CC1 (centres undefined)
inactive: Potency (CAOV3) | Potency (CASKI) | Potency (Es-2) | Potency (HeLa) | Potency (Hek293T) | Potency (JEG-3) | Potency (OV90) | Potency (PA-1) | Potency (SKOV3) | Potency (Tov-21-G) | Potency (Tov112D)

O=C(c1ccc(Cl)cc1)N1CCN(c2ccnc3cc(Cl)ccc23)CC1
inactive: Potency (CAOV3) | Potency (CASKI) | Potency (Es-2) | Potency (HeLa) | Potency (Hek293T) | Potency (JEG-3) | Potency (OV90) | Potency (PA-1) | Potency (SKOV3) | Potency (Tov-21-G) | Potency (Tov112D)

CCNC(=O)c1noc(-c2cc(Cl)c(O)cc2O)c1-c1ccc(OC)cc1
active: Potency (C33A) 1120 nM | Potency (Hek293T) 355 nM | Potency (PA-1) 562 nM | Potency (SKOV3) 2820 nM | Potency (Tov-21-G) 562 nM | Potency (Tov112D) 501 nM
inactive: Potency (OV90)

C/C=C(\C)C(=O)O[C@H]1C=C(CO)C(=O)[C@H](OC(C)=O)[C@H]1C(C)C
inactive: Potency (HeLa) | Potency (OV90) | Potency (Tov112D)
active: Potency (C33A) 12600 nM

Cc1noc(C)c1-c1cc(O)cc(C(O)c2ccccc2)c1 (centres undefined)
inactive: Potency (C33A) | Potency (Hek293T) | Potency (JEG-3) | Potency (OV90) | Potency (Tov-21-G) | Potency (Tov112D)
active: Potency (SKOV3) 15800 nM

Fc1ccc(-c2nc(C3CCNCC3)sc2-c2ccnc(NC3CC3)n2)cc1
inactive: Potency (C33A) | Potency (Hek293T) | Potency (OV90) | Potency (Tov112D)

CNC1CN(c2ccc3c(=O)c(C(=O)O)cn(-c4nccs4)c3n2)CC1OC (centres undefined)
inactive: activity change, negative = cytotoxicity (CAOV3) -13% [at 11.6 µM] | activity change, negative = cytotoxicity (CASKI) -25.3% [at 11.6 µM] | activity change, negative = cytotoxicity (HeLa) -22.6% [at 11.6 µM] | activity change, negative = cytotoxicity (JEG-3) -9.7% [at 11.6 µM] | activity change, negative = cytotoxicity (OV90) -6.73% [at 11.6 µM]
active: Potency (PA-1) 1410 nM

COc1cc(/C=C2\CCCN([C@@H](C)c3ccc(F)cc3)C2=O)ccc1-n1cnc(C)c1
inactive: Potency (CAOV3) | Potency (CASKI) | Potency (HeLa) | Potency (JEG-3) | Potency (OV90) | Potency (Tov-21-G) | Potency (Tov112D)

O=C(COc1ccc(C(=O)c2ccccc2)cc1)NC1CCN(Cc2ccccc2)CC1
inactive: Potency (CAOV3) | Potency (CASKI) | Potency (Es-2) | Potency (HeLa) | Potency (JEG-3) | Potency (PA-1) | Potency (Tov-21-G) | Potency (Tov112D)

COc1ccc(CN2CCN(C(=O)CCNC(=O)c3ccc(C(C)(C)C)cc3)CC2)cc1
inactive: Potency (CAOV3) | Potency (CASKI) | Potency (Es-2) | Potency (HeLa) | Potency (JEG-3) | Potency (OV90) | Potency (SKOV3) | Potency (Tov-21-G) | Potency (Tov112D)

C=C1CC2OC(=O)C(COC)C2C(OC(=O)/C(C)=C\C)CC2(C)OC1=CC2=O (centres undefined)
inactive: Potency (CAOV3) | Potency (CASKI) | Potency (HeLa) | Potency (JEG-3) | Potency (OV90) | Potency (SKOV3) | Potency (Tov112D)

C/C=C(/C)C(=O)OC1CC(C)(C)CC2C3=CCC4C5(C)CCC(O[C@@H]6O[C@H](C(=O)O)[C@@H](O)[C@H](O)[C@H]6O[C@@H]6O[C@H](CO)[C@H](O)[C@H](O[C@@H]7OC[C@H](O)[C@H](O)[C@H]7O[C@@H]7O[C@H](CO)[C@@H](O)[C@H](O)[C@H]7O)[C@H]6O)C(C)(C)C5CCC4(C)C3(C)C(O)C(O)C12CO (some centres undefined)
inactive: activity change, negative = cytotoxicity (CAOV3) -23.4% [at 6.55 µM] | activity change, negative = cytotoxicity (CASKI) -3.66% [at 6.55 µM] | activity change, negative = cytotoxicity (Es-2) -27.7% [at 6.55 µM] | activity change, negative = cytotoxicity (HeLa) -5.95% [at 6.55 µM] | activity change, negative = cytotoxicity (JEG-3) -6.95% [at 6.55 µM] | activity change, negative = cytotoxicity (SKOV3) -5.71% [at 6.55 µM]

COc1cc(N2CCC(N3CCN(C)CC3)CC2)ccc1Nc1ncc(Cl)c(Nc2ccccc2P(C)(C)=O)n1
inactive: Potency (JEG-3)
active: Potency (CAOV3) 2240 nM | Potency (CASKI) 10000 nM | Potency (HeLa) 6310 nM | Potency (PA-1) 11200 nM | Potency (SKOV3) 8910 nM | Potency (Tov-21-G) 7080 nM

C[C@@H]1O[C@@H](O[C@H]2[C@H](OC(=O)[C@]34CCC(C)(C)C[C@H]3C3=CCC5[C@@]6(C)C[C@H](O)[C@H](O[C@@H]7O[C@H](CO)[C@@H](O)[C@H](O)[C@H]7O)[C@](CO)(C(=O)O)C6CC[C@@]5(C)[C@]3(C)C[C@H]4O)OC[C@H](O)[C@@H]2O)[C@H](O)[C@H](O)[C@H]1O[C@@H]1OC[C@@H](O)[C@H](O[C@@H]2OC[C@](O)(CO)[C@H]2O)[C@H]1O (some centres undefined)
active: Potency (Es-2) 2820 nM | Potency (Tov112D) 1410 nM
inactive: activity change, negative = cytotoxicity (CAOV3) -2.46% [at 6.55 µM] | activity change, negative = cytotoxicity (CASKI) -28.8% [at 6.55 µM] | activity change, negative = cytotoxicity (OV90) -28.6% [at 6.55 µM]
